Measured values taken from PubChem BioAssay AID2685 (National Center for Advancing Translational Sciences (NCATS), 2010).
Among all 320,000 compounds or so, about 2,100 (0.66%) were called active. About 53% were inconclusive and are not listed. The call rests on the fitted dose curve; in most records, active means well fitted inhibition curve with a large enough effect in the signal ratio, with a control signal flat (not every such curve was filed as active); inconclusive means small, poorly fitted or top-dose-only effect, or effect the other way, or a change in a side signal; inactive means flat fitted curve, though single readings scatter; the % refers to the signal ratio. Many of the other results were omitted from the sample, so actives are more common in it than they were.

test: qHTS Assay for Lipid Storage Modulators in Drosophila S3 Cells; conditions: BODIPY lipid droplet fluorescence, 18-24 h, cells fed with added oleic acid; cell number change: measured here: cell count max response; series mostly up to 46.1 µM; lipid storage change, negative = inhibition: at the top concentration;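 on cell number change: cells counted by Cell Tracker Red CMTPX staining in the red channel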; on lipid storage change, negative = inhibition: on the % scale 0 is the no-effect control and ±100 the full control effect
Method in brief: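 Drosophila S3 cells got compounds at several concentrations plus oleic acid (400 uM solution). Laser-scanning cytometry with 488 nm excitation read lipid droplets at 500-530 nm and cells at 575-640 nm. Percent activity was relative to 20 uM Triacsin C.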
Potency means the concentration at half of the fitted maximal effect.

SMILES	lipid storage change, negative = inhibition	cell number change	outcome	Potency
COc1cc(/C=C/C(=O)OCC(=O)c2c[nH]c3ccccc23)ccc1OC(F)F	-0.565% (inactive)	-14.2%		
CN(C)S(=O)(=O)N1CCN(c2cc(Cl)ccc2Cl)CC1	16.6% (inactive)	-20.4%		
CC(C)C(NC(=O)c1ccccc1)C(=O)OCn1nnc2ccccc2c1=O (stereo unspecified)		-15.7%		16.4 µM (active)
c1ccc2cc(OCc3nc4ccccc4[nH]3)ccc2c1	-7.47% (inactive)	-24.1%		
CCOC(=O)CC(=O)CSc1nc2c(sc(=S)n2-c2ccccc2)c(=O)[nH]1		3.4%	inactive	
Cc1c(Br)cc(C(=O)O)c(C)c1C		-29.4%		25.9 µM (active)
CC1=N/C(=C/c2cccnc2)C(=O)O1	0.341% (inactive)	-0.0715%		
CC1(C)CC(C(CC(=O)Nc2nccs2)c2ccccc2)CCO1 (stereo unspecified)	-0.125% (inactive)	-3.73%		
Clc1ccc(-c2nnc(Sc3nc4ccccc4o3)c3ccccc23)cc1	4.25% (inactive)	-12.5%		
Cc1cnc(C(=O)OCC(=O)NCCCc2ccccc2)cn1		-37.4%		5.17 µM (active)
O=c1oc(-c2cc3ccccc3o2)nc2sc3c(c12)CCCC3	0.767% (inactive)	-5.74%		
CCc1cccc(NC(=O)CCCn2nc(CC)n3c(cc4occc43)c2=O)c1		-27.3%		20.6 µM (active)
CC(C)(C)N(Cc1ccccc1)C(=O)COC(=O)c1ccc([N+](=O)[O-])o1		-25.7%		11.6 µM (active)
Cc1cccc(C(=O)NNc2ncnc3c2cnn3C)c1	-6.2% (inactive)	3.73%		
O=C(NCc1ccc2c(c1)OCO2)c1ccc(Br)s1		15.1%	inactive	
CCN(Cc1ccccc1)C(=O)COC(=O)c1cnc(C)cn1	-29.5% (inactive)			
COCCNc1nc(CSc2ccccc2)nc2sc(C)c(C)c12	11.7% (inactive)	2.1%		
Cc1cc(Br)ccc1SCC(=O)N1CCN(S(=O)(=O)c2ccccc2)CC1		10.8%	inactive	
CN(C)C(=O)N1CCCC(C(=O)NCc2ccccc2)C1 (stereo unspecified)	-5.36% (inactive)	-23.4%		
CCc1noc(C)c1C(=O)OCC(=O)c1ccccc1OC	-18.6% (inactive)	-12.4%		
Cc1ccc(S(=O)(=O)Nc2ccc3c(c2)nc(CCN2CCN(c4ccccn4)CC2)n3C)cc1		24.4%		16.4 µM (active)
CCOc1ccc(C=NC23CN4CN(CN(C4)C2)C3)cc1	-12.4% (inactive)	8.43%		
O=C(COc1ccc(Cl)cc1)N(Cc1ccco1)C1CCS(=O)(=O)C1 (stereo unspecified)	5.44% (inactive)	5.12%		

SMILES	lipid storage change, negative = inhibition	cell number change	outcome	Potency
CCOC(=O)C1=C(C)N=c2s/c(=C\c3ccc(OCC(=O)O)cc3)c(=O)n2C1c1ccccc1 (stereo unspecified)	-20.2% (inactive)			
Nc1c(-c2ccccc2)sc2ccc3ccccc3[n+]12		7.96%		1.3 µM (active)
O=C(Cc1ccccc1)NC(NC(=S)Nc1cc(Cl)ccc1Cl)C(Cl)(Cl)Cl (stereo unspecified)	23.7% (inactive)	-5.82%		
C=C(c1ccccc1)c1ccc(N(C)C)cc1	-3.74% (inactive)	1.48%		
Cc1ccc(Cl)cc1N(CC(=O)Nc1cccc(N(C)S(C)(=O)=O)c1)S(C)(=O)=O		-15.4%		14.6 µM (active)
CC1CC(=O)Nc2ccccc2N1C(=O)CSc1ncnc2sccc12 (stereo unspecified)	6.7% (inactive)	0.129%		
Nn1cc(-c2ccccc2)nc1SCC(=O)NCCN1C(=O)CSC1=O		-20.3%	inactive	
CCOc1cc(/C=C(\C#N)c2nc3ccccc3[nH]2)ccc1OC(C)C(=O)O (stereo unspecified)	3.1% (inactive)	5.37%		
O=C(CCN1CCCCC1)Nc1cccc(Cl)c1		-28.1%		25.9 µM (active)
COC(=O)c1[nH]c(C)c(/C(O)=C2\C(=O)C(=O)N(CCN(C)C)C2c2cccc(OC)c2OC)c1C (stereo unspecified)	5.22% (inactive)	-3.7%		
C=CCN(c1ccc(C(=O)OC)cc1)S(=O)(=O)c1ccccc1			inactive	
CCOC(=O)c1c[nH]c2c(C)cc(C)cc2c1=O		-13.9%	inactive	
COc1ccc(C2CC(c3ccc(Br)cc3)=NN2C(=O)CSC2=NCCS2)cc1 (stereo unspecified)	2.73% (inactive)	-2.75%		
CN(CC(=O)Nc1cccc(F)c1)C(=O)c1cc(-c2ccccc2)nc2ccccc12	3.36% [at 0.0737 µM] (inactive)			
Cn1nc(C(=O)NNC(=O)C(CCC(N)=O)NS(=O)(=O)c2ccc(Cl)cc2)c2ccccc2c1=O (stereo unspecified)	6.87% (inactive)	15.9%		
COc1ccc2c(c1)C(=O)N1[C@H]3c4cc(C)ccc4OC[C@@H]3[C@H](c3ccccc3)[C@]1(C)C(=O)N2		11.4%	inactive	
Cc1cc(C)n2nc(C(=O)OCC(=O)NNC(=O)c3ccc(Cl)cc3)nc2n1	-21.1% (inactive)	-14.4%		
CC(O)c1nc2ccc(C(=O)O)cc2[nH]1 (stereo unspecified)	-2.22% (inactive)	-0.214%		
CCN(CC)C(=O)C1CCCN(C(=O)c2oc3ccc(C)cc3c2C)C1 (stereo unspecified)	2.31% (inactive)	15.6%		
O=C(N/C(=C/c1cccnc1)C(=O)N1CCOCC1)c1ccco1	-0.339% (inactive)	0.681%		
CC1=C(C(=O)OCC2CCCO2)C(c2ccc(Cl)c(Cl)c2)NC(=O)N1 (stereo unspecified)	0.886% (inactive)	6.97%		
Cc1nnc2n(c1=O)C(CS(=O)(=O)c1ccc3ccccc3c1)CS2 (stereo unspecified)	7.18% (inactive)	2.91%		
